# Screening data as filed in PubChem BioAssay.
# Compounds with a hit are over-represented: about 17% of the library has one in this group of screens.
# TDP1 cell noCPT = qHTS for Inhibitors of human tyrosyl-DNA phosphodiesterase 1 (TDP1): qHTS in cells in absence of CPT | actives 15% (n = 420,000) | AID 686978, 2013 | DT40 Tdp1-/- hTDP1 cells, no CPT, ATP luminescence, 48 h | Potency, µM (series often up to 46.2 µM), hits mostly inhibitors; further: nearly all actives have a fitted effect of over 55% in size
#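 Compound effects on proliferation are scored in DT40 Tdp1-/-;hTDP1 cells in the absence of CPT. ATP levels (CellTiter-Glo luminescence) are recorded after a ≥48 hr, 37 °C incubation.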
# TDP1 cell CPT = growth inhibition of DT40 Tdp1-/-;hTDP1 cells with camptothecin (screen for TDP1 inhibitors). Potency, µM (series often up to 46.2 µM), most hits filed as inhibitors. chicken DT40 Tdp1-/-;hTDP1 cells + 20 nM CPT, ATP luminescence, 48 h. actives 12% (n = 420,000). AID 686979; further: nearly all actives have a fitted effect of over 55% in size
#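 Chicken DT40 Tdp1-/- cells complemented with human TDP1, 400 cells/well, exposed to compounds plus 20 nM camptothecin for at least 48 h at 37 C; viability read as ATP content by CellTiter-Glo luminescence.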
# TGFb inhibitor = inhibitors of TGF-b signaling; HepG2 CAGA-GFP TGF-b/SMAD3 reporter, GFP fluorescence, 18 h; TGF-beta stimulated, 500 pg/mL final; Potency, µM (top dose mostly 46.1 µM), most hits filed as inhibitors; actives 1.2% (n = 410,000); AID 588855; further: nearly all actives have a fitted effect of over 65% in size
#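 HEPG2 CAGA-GFP, 1000 cells/well; 2 h settle, 37 C; cpd via pin tool; TGF-b 500 pg/mL final; 18 h, 37 C; GFP imaging ex488/em500-530; %Activity normalised to -TGF-b and +DMSO controls; CRC fit, curve class.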
# S2 tox = viability counter-screen for ATXN expression inhibitors. S2 cells (HEK-293 line with an ATXN2-luciferase reporter) viability, CellTiter-Fluor protease fluorescence, 24 h. Potency, µM (titrated, usually from 56.7 µM), hits mostly cytotoxic. actives 0.49% (n = 400,000). AID 651635; further: nearly all actives have a fitted effect of over 40% in size
# HepG2 tox = kills HepG2 cells in TGF-b inhibitor counter-screen; HepG2 CAGA-GFP viability, ATP luminescence, 18 h; Potency, µM (highest dose often 46.1 µM), actives largely listed as cytotoxic; actives 0.76% (n = 410,000); AID 588856
#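 CellTiter-Glo luminescence gave cytotoxicity after 18 hours at 37 degrees C. The cells were HepG2 CAGA-GFP in 1% FBS DMEM, stimulated with 500 pg/mL TGF-beta after compound addition. %Activity was normalised to no-cell wells (complete cell-killing) and DMSO (no toxicity), and curves were fitted and classified.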
# ATXN2 expr inh = ATXN2 expression inhibition; HEK-293 ATXN2-luciferase reporter, luminescence, 24 h; Potency, µM (titrated, usually from 57 µM), hits mostly inhibitors; actives 0.72% (n = 360,000); further: nearly all actives have a fitted effect of over 55% in size
#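 ATXN2-luciferase reporter cells (luciferase flanked by upstream and downstream ATXN2 gene portions) were treated 24 h at 37 °C with compounds at up to 57 uM. SteadyGlo luminescence gave expression; GF-AFC fluorescence gave viability.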
# Hits are given with their value; i = inactive; ? = inconclusive; nt = not tested or not shown; ! = not active in a repeat; [ ] = remark or other dose. The call rests on the fitted dose curve; in most records, active means well fitted curve in the direction sought with a large enough effect; inconclusive means small, poorly fitted or top-dose-only effect, or another doubt; inactive means no such curve, though single readings can be large; an effect the other way counts as inactive or inconclusive.
SMILES,TDP1 cell noCPT,TDP1 cell CPT,TGFb inhibitor,S2 tox,HepG2 tox,ATXN2 expr inh
C1CCN(CCCNC2C3CC4CC(C3)CC2C4)C1 (centres undefined),?,?,i,i,i,i
Cc1ccc(C)c(-n2nnc(-c3nc(-c4ccccc4C)no3)c2C)c1,15µM,16µM,i,nt,i,nt
COc1cc(OC)cc(C(=O)N/N=C/c2ccc(OC)c(COc3ccc(F)cc3)c2)c1,2.9µM,2.3µM,?,?,i,i
O=C(Oc1ccccc1Cl)c1cc(-c2ccc3c(c2)OCCO3)on1,i,i,i,i,i,i
Nc1ncnc2c1nc(Sc1ccc(Cl)cc1)n2[C@H]1OC2COP(=O)(O)O[C@H]2[C@@H]1O (some centres undefined),i,i,nt,nt,nt,nt
COc1ccccc1CNC(=O)c1cnc(SC)nc1C,14.6µM,23.1µM,i,i,i,i
COCc1ccc(C(=O)NC2CCCc3c2cnn3-c2ccc(C)c(C)c2)o1 (centres undefined),?,18.4µM,i,i,i,?
COc1ccc(CCNC(=O)c2c(O)c3cc(OC)c(OC)cc3[nH]c2=O)cc1OC,?,i,i,?,i,nt
O=C(Nc1ccc(NC(=O)N2CCN(c3ccccc3O)CC2)cc1)N1CCN(c2ccccc2O)CC1,26µM,?,i,i,i,i
COC(=O)c1cc(-c2ccccc2)n(CCN)c1C,i,i,i,i,i,i
Nc1ccc(N2CCN(C(=O)c3ccco3)CC2)cc1,18µM,16µM,i,i,i,i
CC(=O)NCCn1c(SCc2cc(F)ccc2F)nc2ccccc2c1=O,?,?,i,i,i,i
CC1=NN(c2ccccc2)C(=O)C1C(=O)C(=O)Nc1ccc(F)cc1 (centres undefined),?,?,i,i,i,i[11.3 µM]
Cc1ccc(CNC(=O)Cn2c(=O)c3sccc3n(Cc3ccc([N+](=O)[O-])cc3)c2=O)cc1,?,i,i,i,i,i
Cc1ccc(OCC(=O)NCC2(N3CCOCC3)CCCCC2)cc1C,16.4µM,20.6µM,i,nt,i,nt
COC(=O)c1ccccc1NC(=O)N1c2ccccc2Sc2ccccc21,?,18µM,?,i,i,i
Cc1ccc(Cl)cc1N1CCN(Cc2nc3c(c(=O)[nH]c(=O)n3C)n2Cc2ccccc2F)CC1,23µM,?,?,i,i,i
CCCc1c(-c2ccc(Cl)cc2)ncn1Cc1ccccc1OC,21µM,12µM,nt,nt,nt,?
CN1CCN(c2ccccc2NC(=O)c2ccc(-c3ccc(Cl)cc3Cl)o2)CC1,23µM,21µM,i,i,i,?
COc1ccccc1NC(=O)CC(=O)CSc1nnc(-c2ccc(C)cc2)n1-c1ccccc1,i,i,i,i,i,i
NS(=O)(=O)c1cccc(NC(=O)CN2C(=O)C(=O)N(Cc3ccccc3)C2=O)c1,i,i,i,i,i,i
Cc1ccc(-c2nc3ccccc3n3nnnc23)cc1,7.31µM,13µM,i,i,i,i
N#Cc1ccc(C(=O)Nc2ccccc2-c2nc3ccccc3s2)c(F)c1,nt,nt,i,i,i,i
Cc1noc(C)c1CSCC(=O)Oc1ccc(N(C)S(=O)(=O)c2ccccc2)cc1,i,i,?,i,i,i
O=c1cc(CNc2cc(Cl)ccc2Cl)nc2sccn12,?,i,i,i,i,i
SMILES,TDP1 cell noCPT,TDP1 cell CPT,TGFb inhibitor,S2 tox,HepG2 tox,ATXN2 expr inh
O=C(Nc1ccc(/C=C/c2ccc(NC(=O)c3cc(S(=O)(=O)O)c4cccnc4c3O)cc2S(=O)(=O)O)c(S(=O)(=O)O)c1)c1cc(S(=O)(=O)O)c2cccnc2c1O,i,i,nt,i,nt,nt
COc1ccc(-c2csc(NC(=O)CS(=O)(=O)c3ccccc3)n2)cc1,23.1µM,?,i,i,i,i
CCc1nc2c(OCc3ccc(F)cc3)cccn2c1N(C)C(=O)c1ccco1,?,i,i,i,i,i
COc1cc(NC(=O)CCC(=O)Nc2ccc3nc(N4CCOCC4)cc(C)c3c2)cc(OC)c1OC,?,i,i,?,i,i
[N-]=[N+]=Nc1nc2c(N)ncnc2n1C1OC(CO)C(O)C1O (centres undefined),0.58µM,0.41µM,nt,nt,nt,nt
CC(CNC(=O)c1cnn(-c2ccc(F)cc2)c1-n1cccc1)c1ccccc1 (centres undefined),nt,nt,10µM,i,i,i
COc1cc(-c2coc3c(C(=O)NCc4ccc(C(F)(F)F)cc4)cccc23)ccc1O,21µM,15µM,?,?,i,?
CCc1cc2c(CN(C)Cc3ccccc3F)cc(=O)oc2cc1O,14.6µM,?,?,i,i,i
O=C(NCc1ccccc1)c1onc(CSc2ccc(F)cc2)c1C(=O)NCc1ccccc1,?,18µM,i,i,i,i
Cc1ccc(F)cc1NC(=O)N1CCNC(=O)C1CC(=O)Nc1cc(Cl)ccc1Cl (centres undefined),i,i,i,i,i,i
C/C(=N/O)c1no[n+]([O-])c1/C(C)=N\O,i,i,i,i,i,i
CCn1cc(/C=N/N=C2\CCC3C4CCc5cc(O)ccc5C4CC[C@]23C)c(C)n1 (some centres undefined),20.6µM,16.4µM,i,?,i,i
Cc1c(NP(=O)(c2ccc(Br)cc2)c2ccc(Br)cc2)c(=O)n(-c2ccccc2)n1C,?,?,i,i,i,i
COc1cc(-c2cc3nc(NCc4ccco4)ccn3n2)cc(OC)c1OC,12µM,21µM,i,i,i,i
COc1ccc([C@@H]2C[C@H]3[C@@H](CN2S(=O)(=O)c2ccccc2)C(=O)C[C@@H](c2ccccc2)N3S(=O)(=O)c2ccc(C)cc2)cc1,i,i,?,i,i,i
CCN(CC)CCCCCCCCOC(=O)c1cc(OC)c(OC)c(OC)c1,22µM!,?,i,i,i,i
CC(=O)c1cccc(-c2ccnc3c2CC(C(=O)Nc2cccnc2)O3)c1 (centres undefined),i,i,i,i,i,i
COc1ccc(C(=O)c2cn(Cc3ccccc3F)c3cc4c(cc3c2=O)OCCO4)cc1OC,20.6µM,?,?,?,i,i
COc1ccc(OC)c(CN2CCN(C(=O)c3cccc(S(=O)(=O)Nc4ccccc4OC)c3)CC2)c1,?,?,i,i,i,i
CC(OC(=O)c1ccc(Cl)nc1)C(=O)NC1CCCC1 (centres undefined),i,i,i,i,i,i
